Assay outcomes deposited in PubChem BioAssay by several laboratories.
PfHsp90 yeast 2: growth inhibition of yeast expressing Plasmodium Hsp90; 310,000 compounds, 0.32% hits; S. cerevisiae expressing PfHsp90, BacTiter-Glo ATP, 48 h; yeast lacking PDR1 and PDR3 efflux regulators; inhibition, % at 9.4 µM;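 active means every replicate shows inhibition above about 80%, whatever the replicate mean, limit read from the data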;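 further: 0% = DMSO neutral controls and 100% = 20 µM radicicol positive controls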
SKKanGAS inh: inhibitors of SKKanGAS S. pyogenes growth in kanamycin (SK-promoter or general growth effect); BacTiter-Glo, 6 h; inhibition, % at 7.5 µM; 300,000 compounds, 1.3% hits; AID 1662;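 active means mean replicate score, as percent of positive control median, at least 50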;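 further: strain carries kanamycin resistance gene driven by streptokinase promoter and grows in 40 µg/ml kanamycin; loss of luminescence reflects streptokinase promoter inhibition or plain growth inhibition; 0% = median of DMSO wells and 100% = positive control at its reference dose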
TIM10 inh: TIM10 yeast growth inhibition; AID 463195; S. cerevisiae TIM10 strain growth, BacTiter-Glo luminescence, 24 h; 330,000 compounds, 1.4% hits; inhibition, % at 10 µM;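 active means inhibition of 40% or more at the single tested concentration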;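 further: wild-type TIM10 isogenic control strain grown at permissive 25 °C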
tim23-1 inh: growth inhibitors of tim23-1 mutant yeast; S. cerevisiae tim23-1 growth, BacTiter-Glo luminescence, 24 h; inhibition, % at 20 µM; 330,000 compounds, 1.3% hits; AID 463212;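 active means growth inhibition of the mutant yeast at or above 50%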;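 further: temperature-sensitive mutant grown at 25 °C; plate controls were DMSO-treated mutant yeast for no effect and medium wells lacking yeast for full effect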
NALP1 inh: inhibitors of NALP1 inflammasome in yeast | S. cerevisiae NALP1/ASC/caspase-1 growth, X-gal OD620, 72 h | inhibition, % at 10 µM | 280,000 compounds, 0.61% hits; in the data active means inhibition mostly above about 24%, no sharp cut-off; inactive means mostly below about 32%
tim10-1 inh: inhibits growth of tim10-1 mutant yeast | S. cerevisiae tim10-1 ts strain growth, BacTiter-Glo, 24 h | inhibition, % at 20 µM | 330,000 compounds, 2.2% hits;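 active means inhibition of at least 40%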;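 further: mutant grown at 25 °C; 0% = DMSO wells with yeast and 100% = wells holding no yeast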
tim10-1 conf: tim10-1 yeast growth inhibition, confirmed | shares compounds with tim10-1 inh | S. cerevisiae tim10-1 ts strain growth, BacTiter-Glo, 24 h | inhibition, % at 20 µM | 7,400 compounds, 56% hits;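 active means inhibition of yeast growth at or above a set limit in either of two repeat tests at 20 µM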;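 further: tim10-1 mutant grown at permissive 25 °C to find synthetic lethal compounds; 0% = DMSO yeast wells and 100% = medium wells without yeast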
Numbers without * were called inactive; ? = inconclusive; . = no result given. Shown are actives, neighbours in structure and some others; about 4.8% of the full set was active somewhere.

SMILES | PfHsp90 yeast 2 | SKKanGAS inh | TIM10 inh | tim23-1 inh | NALP1 inh | tim10-1 inh | tim10-1 conf
O=C(CC1SC(=O)N(Cc2ccc(Cl)cc2)C1=O)Nc1nccs1 (stereo not given) | 4 | 8 | 1 | -11 | 26 | -12 | .
CCn1nc(C)c(C(=O)Nc2cc(Oc3ccc(Cl)cc3)cc([N+](=O)[O-])c2)c1C | . | 22 | 40 | 44 | -6 | 49* | 36*
COc1ccc2cc(/C=C3\SC(=S)NC3=O)c(N3CCOCC3)nc2c1 | -41 | 40 | 36 | 45 | 17 | 42* | 39*
O=c1oc(CCCO)cc2ccc(C#Cc3cccnc3)cc12 | -17 | . | 0 | 23 | . | 18 | .
O=C(c1ccc(Cl)cc1)N1CCN(S(=O)(=O)/C=C/c2ccccc2)CC1 | -10 | . | 20 | 42 | . | 46* | 22
FC(F)(F)c1ccc(C2[C@H]3CN(Cc4ccc(-c5ccccc5)cc4)[C@H](c4ccccc4)C34CC2(c2cccnc2)C4)cc1 (stereo not given in full) | . | 8 | 11 | 21 | . | 11 | .
Cc1cc(NS(=O)(=O)c2ccc(C3CCCCC3)cc2)no1 | -134 | 15 | 13 | 35 | 7 | 41* | 20
CCOC(=O)CSc1nc(N)c(C#N)c(-c2ccc(OCC)cc2)c1C#N | -7 | 3 | 6 | 4 | 17 | 6 | .
Cc1ccc(CN2CCCN(Cc3cc(C)ccc3C)S2(=O)=O)cc1 | 14 | 45 | -3 | 12 | 14 | 19 | .
CCCCc1ccc(S(=O)(=O)N2CCN(C(=O)c3ccco3)CC2)cc1 | 5 | 0 | 23 | 34 | 29 | 52* | 32*
Cc1ccc(/C(N)=N/OC(=O)CN(C)S(=O)(=O)c2ccc(C)cc2)cc1 | -10 | -3 | 12 | 32 | -2 | 47* | 20
CC(C)[C@H](NS(=O)(=O)c1ccccc1)C(=O)OCC(=O)N1N=C(c2ccc(Cl)cc2)CC1c1ccco1 (stereo not given in full) | -11 | 16 | 20 | 34 | 28 | 41* | 22
CN(C)CCCN1c2ccccc2Sc2ccc(Cl)cc21 | -7 | 6 | 19 | -6 | 41 | 37 | .
COc1ccc(C(=O)c2coc(-c3ccccc3C(=O)O)c2C(=O)O)cc1 | -15 | -2 | -7 | -6 | 14 | 5 | .
Cc1ccc(-c2nc3cnccn3c2Nc2c(C)cccc2C)o1 | 42 | 1 | 28 | 37 | 87 | 60* | 55*
O=C(Nc1ccc(N2CCN(C(=O)c3ccccc3)CC2)c(Cl)c1)c1ccc(Br)o1 | . | 8 | 33 | 43 | 13 | 48* | 39*
N/C(=N\OC(=O)c1ccc(F)cc1)c1ccc(Br)cc1 | . | 1 | 34 | 29 | -3 | 57* | 46*
C[C@H]1CN([C@@H](C)CO)C(=O)Cc2cc(NC(=O)CCN3CCOCC3)ccc2O[C@@H]1CN(C)Cc1ccc(Oc2ccccc2)cc1 | 18 | . | 12 | 7 | . | 14 | .
Clc1ccc(Cn2c(-c3cccnc3Cl)nc3ccccc32)c(Cl)c1 | 10 | 2 | 22 | 22 | 7 | 42* | 12
O=C(c1cc2ccccc2o1)N1CCN(S(=O)(=O)c2ccccc2)CC1 | 22 | . | 12 | 34 | . | 43* | 27
Clc1ccccc1Nc1nnc(-c2ccncc2)s1 | 66 | 34 | 30 | 42 | 32 | 40* | 41*
CC(C)c1nnc2c(N(C)S(=O)(=O)c3ccccc3)nc3ccccc3n12 | 3 | 0 | 8 | 30 | 8 | 43* | -28
Cc1ccc(NS(=O)(=O)c2ccc(C(=O)NCc3ccncc3)cc2)cc1 | 0 | -6 | -3 | 0 | . | -11 | .
CCC1CCCCN1c1cc(C)nc2cc(-c3cccc(C)c3)nn12 (stereo not given) | -25 | 57* | 23 | 21 | 0 | 42* | 9
c1ccc(-c2nc3nc4ccccc4nc3n2Cc2ccco2)cc1 | 4 | 10 | 20 | 42 | 25 | 41* | 25
SMILES | PfHsp90 yeast 2 | SKKanGAS inh | TIM10 inh | tim23-1 inh | NALP1 inh | tim10-1 inh | tim10-1 conf
Cc1ccc(-n2nnnc2Sc2nc([N+](=O)[O-])nn2C)c(C)c1 | -7 | 2 | 12 | 15 | . | 15 | .
O=C(c1cc(COc2ccc(F)c(F)c2)on1)N1CCN(C2CCCCC2)C(=O)C1 | -23 | 2 | -18 | 33 | 27 | 40* | -29
N/C(=N\OC(=O)COc1ccc2ccccc2c1Br)c1ccccn1 | -27 | 17 | 36 | 31 | 3 | 43* | 55*
O=C1N=c2ccccc2=C1c1c(O)n(-c2cccc(F)c2)[nH]c1=O | 17 | 6 | . | . | 14 | . | .
Cc1ccc(OCc2ccc(C(=O)Nc3c(C)nn(Cc4c(F)c(F)c(F)c(F)c4F)c3C)o2)c([N+](=O)[O-])c1 | . | ? | 23 | 26 | -6 | 24 | .
C/C(CCc1oc2ccc(Cl)cc2c1-c1ccc(C)o1)=N\O | -21 | 18 | 37 | 26 | 23 | 42* | 43*
C=CCOc1ccc2c(OC)c3ccoc3nc2c1OC | 66 | -10 | 16 | 36 | 3 | 11 | .
COc1ccc(-c2cnc(SCC(=O)Nc3cc(C)on3)n2Cc2ccco2)cc1 | -5 | 11 | 8 | 18 | 13 | 44* | 21
CCC(=O)c1cn(CC(=O)Nc2ccccc2Cl)c2ccccc12 | 13 | 5 | -3 | -3 | 16 | 15 | .
CC(C)c1ccc(S(=O)(=O)/N=C2/C=CC(=O)c3ccccc32)cc1 | . | . | 20 | 34 | -8 | 43* | 29
Cc1ccc(NCc2nnc(SCC(=O)Nc3nnc(C)s3)n2C)cc1 | 25 | 0 | -3 | 4 | -14 | 8 | .
Cc1cc(NC(=O)CCCn2nc([N+](=O)[O-])c(Cl)c2C)no1 | -11 | -1 | -6 | 6 | 24 | 3 | .
O=C(C1CCC(C(=O)N2CCc3ccccc32)CC1)N1CCc2ccccc21 (stereo not given) | . | 9 | -7 | 12 | . | 10 | .
O=C(Nc1ccccc1Br)C1CC(=O)N(c2ccc3c4c(cccc24)CC3)C1 (stereo not given) | -10 | -7 | 32 | 30 | 10 | 41* | 33*
O=C(NC(=S)NCCO)c1sc2ccccc2c1Cl | -37 | -2 | 1 | 13 | 26 | 5 | .
O=C(Cn1nc(C(F)(F)F)c2c1CCC2)NCc1ccc(Cl)cc1 | 17 | 6 | 14 | -9 | 14 | 41* | 30
Cc1ccc2[nH]c(C)c(/C=C/c3cc[n+](C)cc3)c2c1 | 14 | -9 | 33 | 27 | 0 | 51* | 23
